Compound activity from PubChem BioAssay.
Shown are actives, neighbours in structure and some others; about 10% of the full set was active somewhere.
Gal4-VP16 FLuc = VP16 counterscreen qHTS for inhibitors of ROR gamma transcriptional activity; Drosophila S2 Gal4-VP16 UAS-luciferase, luminescence, 20 h; Potency, µM (top dose mostly 53.6 µM), actives largely listed as inhibitors; actives 3.5% (n = 310,000); AID 2546, 2010;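 note: Gal4-VP16 expression switched on by copper sulfate through the metallothionein promoter; nearly all actives have a fitted effect of over 50% in size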
MCF10A rerep = A quantitative high throughput screen for small molecules that induce DNA re-replication in MCF 10a normal breast cells; MCF 10A DNA re-replication, Hoechst nuclear intensity, 48 h; Potency, µM (doses to about 46.1 µM), usual class: activators; actives 2.9% (n = 350,000); AID 624296, 2012; note: nearly all actives have a fitted effect of over 50% in size
ELG1 DNA repair = qHTS screen for small molecules that inhibit ELG1-dependent DNA repair in human embryonic kidney (HEK293T) cells expressing luciferase-tagged ELG1; HEK293T ELG1-luciferase reporter, luminescence, 16 h; DNA damage induced by 5-fluorouridine; Potency, µM (highest dose often 46.1 µM), usual class: inhibitors; actives 2.3% (n = 330,000); AID 504467, 2011; note: nearly all actives have a fitted effect of over 55% in size
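Quantitative HTS, concentration-response format. 2,000 cells/well co-treated with 5-fluorouridine and compound, 16 hr in 5% CO2 at 37 °C; ONE-Glo luminescence read after 30 min.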
RORgamma inh = qHTS for inhibitors of ROR gamma transcriptional activity; Drosophila S2 Gal4-RORgamma UAS-luciferase reporter, 20 h; actives 5.4% (n = 310,000); Potency, µM (top dose mostly 53.6 µM), usual class: inhibitors; Nuclear receptor ROR-gamma (Mus musculus), P51450; AID 2551, 2010; note: nearly all actives have a fitted effect of over 60% in size
Target sequence (P51450 whole entry, looked up, the tested form may be a part): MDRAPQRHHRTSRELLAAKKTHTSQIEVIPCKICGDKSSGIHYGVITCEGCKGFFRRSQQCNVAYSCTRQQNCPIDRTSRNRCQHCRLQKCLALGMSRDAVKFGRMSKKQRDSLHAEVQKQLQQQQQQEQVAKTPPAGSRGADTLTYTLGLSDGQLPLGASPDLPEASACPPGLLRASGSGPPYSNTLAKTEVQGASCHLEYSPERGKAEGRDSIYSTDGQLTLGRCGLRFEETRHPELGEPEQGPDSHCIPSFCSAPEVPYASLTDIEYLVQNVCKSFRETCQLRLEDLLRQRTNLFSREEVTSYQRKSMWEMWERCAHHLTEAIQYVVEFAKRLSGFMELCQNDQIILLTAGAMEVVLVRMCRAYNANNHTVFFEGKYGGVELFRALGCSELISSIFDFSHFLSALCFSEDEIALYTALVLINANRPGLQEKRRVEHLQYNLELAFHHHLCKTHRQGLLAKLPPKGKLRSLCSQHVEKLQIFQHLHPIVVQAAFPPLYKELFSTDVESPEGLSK
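Stably transfected Drosophila Schneider cells are the test system, with ROR gamma fused to Gal4 and luciferase under UAS control; luminescence is read after 20 hr of 700 uM copper sulfate induction at ambient temperature.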
SW480 rerep = A quantitative high throughput screen for small molecules that induce DNA re-replication in SW480 colon adenocarcinoma cells; SW480 DNA re-replication, Hoechst DNA content imaging, 48 h; Potency, µM (top dose mostly 46.1 µM), actives largely listed as activators; actives 1.8% (n = 340,000); AID 624297, 2012; note: nearly all actives have a fitted effect of over 55% in size
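Compounds, transferred as 23 nL by pin tool, were incubated with cells for 48 hr; DNA content per nucleus was then quantified by Hoechst staining and fluorescence plate imaging.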
Large screens that a line does not name were inactive. Calls come from the whole dose curve; as a rule, active = well fitted curve in the direction sought with a large enough effect; inconclusive = small, poorly fitted or top-dose-only effect, or another doubt; inactive = no such curve, though single readings can be large; an effect the other way counts as inactive or inconclusive.

O=C(Nc1ccccc1)NC1CCCc2ccccc21 (configuration not stated)	SW480 rerep 1.2µM
COc1ccccc1/C=N/Nc1nncc2ccccc12	Gal4-VP16 FLuc 4µM, ELG1 DNA repair inconclusive, RORgamma inh 2µM
C=C1c2cccc(O)c2C(O)=C2C(=O)[C@@]3(O)C(O)=C(C(N)=O)C(=O)[C@@H](N(C)C)[C@@H]3[C@@H](O)[C@H]12	SW480 rerep inconclusive (no result: ELG1 DNA repair)
Cc1ccc(OCC(=O)Nc2ccncc2)c(C)c1	Gal4-VP16 FLuc 15.8µM, ELG1 DNA repair inconclusive
FC(F)Oc1ccc(NC(=S)NCc2ccccc2)cc1Cl	Gal4-VP16 FLuc inconclusive, RORgamma inh 14µM, SW480 rerep inconclusive
COc1ccc(OCC(=O)NC(=S)N2CCCc3ccccc32)cc1	ELG1 DNA repair inconclusive, RORgamma inh inconclusive
Nc1nc(CN2CCN(c3ccccc3F)CC2)nc(N2CCCc3ccccc32)n1	Gal4-VP16 FLuc inconclusive, MCF10A rerep inconclusive, RORgamma inh 11µM
O=C(NCCNCc1ccccn1)c1ccco1	none
Cc1cccc(/C=N/NC(=O)c2cc(C)nc3ccccc23)n1	Gal4-VP16 FLuc inconclusive, RORgamma inh 11µM
Cc1ccc(NC(=O)CSc2nnc(-c3ccccc3C)o2)cc1C	Gal4-VP16 FLuc inconclusive, ELG1 DNA repair inconclusive, RORgamma inh 14µM
CC1CC(C)(C)NC(=S)N1CCCC(=O)NCCc1ccc(Cl)cc1 (configuration not stated)	Gal4-VP16 FLuc inconclusive, RORgamma inh 13µM
O=c1cnc2cnc(N3CCNCC3)nc2n1C1CC1	none (no result: MCF10A rerep, ELG1 DNA repair, SW480 rerep)
CCOC(=O)c1ccc(NC(=S)N(Cc2cccnc2)Cc2ccco2)cc1	SW480 rerep inconclusive
COc1ccc(C(=O)Cn2c(NCCO)nc3ccccc32)cc1OC	SW480 rerep inconclusive
O=c1oc2cc(O)ccc2cc1S(=O)(=O)c1ccccc1	MCF10A rerep 2.6µM, ELG1 DNA repair inconclusive
Cc1cccc2c(N)c3c(nc12)CCCC3 (tested in a mixture with another compound)	MCF10A rerep inconclusive, SW480 rerep inconclusive
COC(=O)Cc1[nH]n(-c2nc3ccccc3s2)c(=O)c1C(C)=Nc1ccc(C)cc1	RORgamma inh inconclusive
CCN(CC)S(=O)(=O)c1cc(NC(=O)Cn2ncc(Cl)c(Cl)c2=O)ccc1C	Gal4-VP16 FLuc inconclusive, MCF10A rerep inconclusive, ELG1 DNA repair inconclusive, SW480 rerep inconclusive
Cc1c(NC(=O)c2cccc(-c3cc4ccccc4oc3=O)c2)cccc1-c1nc2ncccc2o1	ELG1 DNA repair 13µM, RORgamma inh inconclusive
COCCNC(=S)N/N=C(\C)c1ccc(Cl)c(Cl)c1	Gal4-VP16 FLuc 4.5µM, RORgamma inh 2.8µM
CCOC(=O)N1CCC(NC(=O)c2cc(C(=O)NC3CCN(Cc4ccccc4)CC3)ccc2CO)CC1	none
COCCn1c(SCC(=O)NC2CCCCC2)nnc1-c1ccncc1	none
O=C(N/N=C(/CC(=O)c1cccs1)C(F)(F)F)c1ccc(O)cc1	Gal4-VP16 FLuc inconclusive, MCF10A rerep inconclusive, RORgamma inh 18µM
CC[N+](C)(CC)CC(=O)Nc1c(C)cccc1C	none (no result: MCF10A rerep, ELG1 DNA repair, SW480 rerep)
O=C(Nc1ccccc1)Nc1ccc(Br)cc1F	Gal4-VP16 FLuc inconclusive, ELG1 DNA repair inconclusive, RORgamma inh inconclusive
COc1ccc(NC(=S)NC(=O)c2ccccc2Cl)cc1	Gal4-VP16 FLuc inconclusive, ELG1 DNA repair inconclusive, RORgamma inh 6.3µM
CCCC(=O)Nc1ccc(-c2nc3cc(C)c(C)cc3o2)c(O)c1	MCF10A rerep inconclusive, ELG1 DNA repair inconclusive
CSc1nc(-c2ccc(F)cc2)cc(=O)[nH]1	SW480 rerep 9.2µM
Cc1cccc(-n2c(O)c(/C=N/NC(=O)c3ccccc3Cl)c3ccccc3c2=O)n1	Gal4-VP16 FLuc 4.47µM, RORgamma inh 6.31µM, SW480 rerep inconclusive
COC(=O)[C@@]1(Cc2ccc(OC)cc2)[C@H]2c3cc(C(=O)N4CCCC4)n(CCc4ccc(OC)c(Br)c4)c3C[C@H]2CN1C(=O)c1ccccc1	none (no result: MCF10A rerep, ELG1 DNA repair, SW480 rerep)
